According to PubChem BioAssay (NCATS):
Inconclusive results are not listed. A number with no mark means an inactive call. Calls of active or inactive are those of the source. Calls follow the shape of the dose curve; as a rule, active = well fitted curve in the direction sought with a large enough effect; inconclusive = small, poorly fitted or top-dose-only effect, or another doubt; inactive = no such curve, though single readings can be large; an effect the other way counts as inactive or inconclusive.

How the values were obtained:
[1] = Quantitative High-Throughput drug screen in 47 multiple myeloma cell lines against the NCATS MIPE library collection: KMS26_JCRB cell viability assay (AID 1918975); also: nearly all actives have a fitted effect of over 45% in size
Summary of the method: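 Myeloma cell lines, 500 cells per well, exposed to MIPE 4.0 library compounds for 48 h at 37C, 5% CO2. Viability from ATP by CellTiter-Glo luminescence; normalised to DMSO (100%) and media-only (0%) wells.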

[2] = Quantitative High-Throughput drug screen in 47 multiple myeloma cell lines against the NCATS MIPE library collection: NCIH929_DSMZ cell viability assay (AID 1918978); also: nearly all actives have a fitted effect of over 35% in size
Summary of the method: (§1)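 MIPE 4.0 approved/investigational drugs; 500 cells/well; 48 h 37 °C humidified 5% CO2; CTG luminescence readout; DMSO = 100%, media = 0% viability.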

[3] = Quantitative High-Throughput drug screen in 47 multiple myeloma cell lines against the NCATS MIPE library collection: OCIMY1_PLB cell viability assay (AID 1918979); also: nearly all actives have a fitted effect of over 35% in size; as to viability: series mostly up to about 46 µM
Summary of the method: as §1

[4] = Quantitative High-Throughput drug screen in 47 multiple myeloma cell lines against the NCATS MIPE library collection: MM1S_ATCC cell viability assay (AID 1918980); also: nearly all actives have a fitted effect of over 45% in size
Summary of the method: as §1

[5] = Quantitative High-Throughput drug screen in 47 multiple myeloma cell lines against the NCATS MIPE library collection: MM1R_ATCC cell viability assay (AID 1918981); also: nearly all actives have a fitted effect of over 35% in size
Summary of the method: as §1

[6] = Quantitative High-Throughput drug screen in 47 multiple myeloma cell lines against the NCATS MIPE library collection: LP1_DSMZ cell viability assay (AID 1918982); also: nearly all actives have a fitted effect of over 35% in size
Summary of the method: as §1

[7] = Quantitative High-Throughput drug screen in 47 multiple myeloma cell lines against the NCATS MIPE library collection: KMS28PE_JCRB cell viability assay (AID 1918983); also: nearly all actives have a fitted effect of over 35% in size
Summary of the method: as §1

[8] = Quantitative High-Throughput drug screen in 47 multiple myeloma cell lines against the NCATS MIPE library collection: OCIMY7_PLB cell viability assay (AID 1918987); also: nearly all actives have a fitted effect of over 65% in size
Summary of the method: as §1

[9] = Quantitative High-Throughput drug screen in 47 multiple myeloma cell lines against the NCATS MIPE library collection: OCIMY5_PLB cell viability assay (AID 1918988); also: nearly all actives have a fitted effect of over 65% in size
Summary of the method: as §1

[10] = Quantitative High-Throughput drug screen in 47 multiple myeloma cell lines against the NCATS MIPE library collection: OPM1_PLB cell viability assay (AID 1918989); also: nearly all actives have a fitted effect of over 40% in size
Summary of the method: as §1

[11] = Quantitative High-Throughput drug screen in 47 multiple myeloma cell lines against the NCATS MIPE library collection: SKMM1_PLB cell viability assay (AID 1919863); conditions: SKMM1 myeloma viability, CellTiter-Glo ATP, 48 h; viability: hits give low values; also: nearly all actives have a fitted effect of over 35% in size; as to viability: series mostly up to about 46 µM
Summary of the method: as §1

[12] = Quantitative High-Throughput drug screen in 47 multiple myeloma cell lines against the NCATS MIPE library collection: XG6_PLB cell viability assay (AID 1919865); also: nearly all actives have a fitted effect of over 40% in size
Summary of the method: as §1

[13] = Quantitative High-Throughput drug screen in 47 multiple myeloma cell lines against the NCATS MIPE library collection: XG1_PLB cell viability assay (AID 1919866); also: nearly all actives have a fitted effect of over 35% in size
Summary of the method: as §1

[14] = Quantitative High-Throughput drug screen in 47 multiple myeloma cell lines against the NCATS MIPE library collection: VP6_DJ cell viability assay (AID 1919867); also: nearly all actives have a fitted effect of over 40% in size
Summary of the method: as §1

[15] = Quantitative High-Throughput drug screen in 47 multiple myeloma cell lines against the NCATS MIPE library collection: L363_DSMZ cell viability assay (AID 1918984); also: nearly all actives have a fitted effect of over 40% in size
Summary of the method: as §1

[16] = Quantitative High-Throughput drug screen in 47 multiple myeloma cell lines against the NCATS MIPE library collection: MOLP8_DSMZ cell viability assay (AID 1918977); also: nearly all actives have a fitted effect of over 45% in size
Summary of the method: as §1

[17] = Quantitative High-Throughput drug screen in 47 multiple myeloma cell lines against the NCATS MIPE library collection: U266_ATCC cell viability assay (AID 1919864); also: nearly all actives have a fitted effect of over 35% in size
Summary of the method: as §1

[18] = Quantitative High-Throughput drug screen in 47 multiple myeloma cell lines against the NCATS MIPE library collection: KMS34_JCRB cell viability assay (AID 1918985); also: nearly all actives have a fitted effect of over 40% in size
Summary of the method: as §1

[19] = Quantitative High-Throughput drug screen in 47 multiple myeloma cell lines against the NCATS MIPE library collection: MMM1_PLB cell viability assay (AID 1918976); also: nearly all actives have a fitted effect of over 35% in size
Summary of the method: as §1
Potency is read from the fitted curve at half-maximal effect.

SMILES	Potency [1]	Potency [2]	Potency [3]	Potency [4]	Potency [5]	Potency [6]	Potency [7]	Potency [8]	Potency [9]	Potency [10]	viability [11] [%]	Potency [12]	Potency [13]	Potency [14]	Potency [15]	Potency [16]	Potency [17]	Potency [18]	Potency [11]	Potency [19]
O=C(C=Cc1c(C(=O)O)[nH]c2cc(Cl)cc(Cl)c12)Nc1ccccc1	inactive	inactive	inactive	inactive	inactive	inactive	inactive	inactive	inactive	inactive	114	inactive	inactive	inactive	–	–	–	–	–	–
C1Cc2[nH]nc(-c3nn[nH]n3)c2C1	inactive	inactive	–	inactive	inactive	inactive	inactive	–	–	–	115	inactive	inactive	–	inactive	–	–	–	–	–
CN(C)c1nc(Cc2ccc(NC(=O)c3ccc4ccccc4c3)cc2)nc(Cl)c1CC(=O)O	inactive	inactive	–	2.96 µM (active)	inactive	inactive	inactive	–	1.66 µM (active)	inactive	–	inactive	inactive	inactive	–	inactive	inactive	–	–	–
Cc1[nH]c2ccccc2c1CCNCc1ccc(C=CC(=O)NO)cc1	0.0662 µM (active)	–	0.166 µM (active)	0.0743 µM (active)	0.0296 µM (active)	–	0.059 µM (active)	0.0743 µM (active)	0.0418 µM (active)	0.0264 µM (active)	–	0.148 µM (active)	0.105 µM (active)	0.0187 µM (active)	–	0.0526 µM (active)	–	0.0526 µM (active)	0.105 µM (active)	–
Nc1nc(NCCNc2ncc(-n3ccnc3)c(-c3ccc(Cl)cc3Cl)n2)ccc1[N+](=O)[O-]	16.6 µM (active)	1.18 µM (active)	–	2.35 µM (active)	16.6 µM (active)	11.8 µM (active)	23.5 µM (active)	5.26 µM (active)	–	5.26 µM (active)	–	2.35 µM (active)	6.62 µM (active)	7.43 µM (active)	5.26 µM (active)	16.6 µM (active)	inactive	–	–	–
CCCNC(=O)Nc1ccc(Oc2ncnc3cc(OC)c(OC)cc23)cc1Cl	–	inactive	inactive	20.9 µM (active)	inactive	inactive	inactive	–	–	inactive	116	inactive	inactive	–	inactive	inactive	–	inactive	–	1.66 µM (active)
O=C(O)c1ccc2cc(-c3ccc(O)c(C45CC6CC(CC(C6)C4)C5)c3)ccc2c1	–	–	16.6 µM (active)	1.32 µM (active)	0.662 µM (active)	20.9 µM (active)	3.32 µM (active)	0.105 µM (active)	2.96 µM (active)	–	–	0.132 µM (active)	0.526 µM (active)	13.2 µM (active)	0.833 µM (active)	1.32 µM (active)	–	13.2 µM (active)	4.18 µM (active)	18.7 µM (active)
c1ccc2c(CCNc3ccc(Nc4ccncc4)cc3)c[nH]c2c1	–	20.9 µM (active)	inactive	2.96 µM (active)	3.32 µM (active)	–	18.7 µM (active)	8.33 µM (active)	–	18.7 µM (active)	–	23.5 µM (active)	20.9 µM (active)	23.5 µM (active)	4.69 µM (active)	–	–	–	29.6 µM (active)	13.2 µM (active)
CNC(=O)c1ccc(-c2cnc3ncc(Cc4ccc5ncccc5c4)n3n2)cc1F	inactive	–	inactive	inactive	–	inactive	inactive	–	23.5 µM (active)	inactive	133	–	–	inactive	inactive	–	inactive	inactive	–	–
C=CC(=O)Nc1cccc(Oc2nc(Nc3ccc(N4CCN(C)CC4)cc3OC)ncc2Cl)c1	26.4 µM (active)	–	20.9 µM (active)	–	–	20.9 µM (active)	–	0.001 µM (active)	0.0026 µM (active)	0.662 µM (active)	–	–	0.0047 µM (active)	0.0187 µM (active)	–	–	23.5 µM (active)	16.6 µM (active)	–	–
Nc1nc(-c2nn(Cc3ccccc3F)c3ncccc23)nc(N)c1N1CCOCC1	inactive	–	inactive	inactive	–	–	inactive	–	–	–	84.5	–	–	3.72 µM (active)	–	inactive	–	–	–	–
COc1cc(C(=O)NS(=O)(=O)c2ccccc2C)ccc1Cc1cn(C)c2ccc(NC(=O)OC3CCCC3)cc12	16.6 µM (active)	18.7 µM (active)	–	–	14.8 µM (active)	20.9 µM (active)	23.5 µM (active)	14.8 µM (active)	–	7.43 µM (active)	–	14.8 µM (active)	11.8 µM (active)	16.6 µM (active)	–	18.7 µM (active)	18.7 µM (active)	–	18.7 µM (active)	–
